In PubChem BioAssay (NCI) one finds growth inhibition data, which are given here for ten compounds.

Compounds without any hit were thinned out: in the full panel of roughly 79,000, 15% have a hit. A number with no mark means an inactive call. Activity calls are given as the source filed them. Cut-off read from the data, not from the text of the source: active = growth inhibition above about 70%; inactive = the rest.

A short description of assay [1]: NCI Yeast Anticancer Drug Screen. Data for the rad50 strain (AID 155).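 Note: 0% = growth of vehicle-only cultures of the same strain.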 The conditions noted are these: S. cerevisiae rad50 strain growth inhibition, stronger effect = higher value. A digest of the protocol:
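Cells are treated with compound, grown, and their growth is then scored against vehicle-only cultures of the same repair-deficient yeast strain.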

Assay [2] in a line: NCI Yeast Anticancer Drug Screen. Data for the mec2-1 strain (AID 157). The conditions noted are these: S. cerevisiae mec2-1 strain, stronger effect = higher value. Summed up: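 Cells of the genetically defined mec2-1 yeast strain are incubated with test compound. Inhibition of growth is calculated against vehicle-treated controls.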
The nature of assay [3]: NCI Yeast Anticancer Drug Screen. Data for the sgs1 mgt1 strain (AID 161).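 Note: 0% = growth of cultures given vehicle only.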 The conditions noted are these: S. cerevisiae sgs1 mgt1 strain, stronger effect = higher value. A digest of the protocol: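 Read-out: growth inhibition vs vehicle controls. Cells: mutant yeast strain deficient in DNA damage repair.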
Assay [4] is described as follows: NCI Yeast Anticancer Drug Screen. Data for the cln2 rad14 strain (AID 165).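 Note: 0% = growth equal to vehicle treated cultures.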 The note with it: S. cerevisiae cln2 rad14 strain, stronger effect = higher value. Summed up:
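The screen exposed genetically defined yeast (cln2 rad14) to test compounds and scored growth inhibition relative to vehicle-treated controls.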

Assay [5] in a line: NCI Yeast Anticancer Drug Screen. Data for the bub3 strain (AID 167). The note with it: S. cerevisiae bub3 mutant strain, stronger effect = higher value. Summed up: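 Part of a panel of yeast mutants defective in DNA damage repair or cell cycle regulation. Each strain is grown with compound, and inhibition is calculated relative to solvent-treated cultures.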
Assay [6] is described as follows: NCI Yeast Anticancer Drug Screen. Data for the mlh1 rad18 strain (AID 175). The conditions noted are these: S. cerevisiae mlh1 rad18 strain growth inhibition, stronger effect = higher value. A digest of the protocol:
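Compound-treated yeast growth, normalised to vehicle controls. Strain bears defined DNA repair mutations.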

The mark [7] stands for this setting: at 5.0 µM (retest, dose inferred, filed as 0.5).
Setting [8] is: at 50.0 µM (retest, dose inferred, filed as 5.0).

Take `O=c1ccnc(Nc2ccc[nH]c2=S)[nH]1`: the growth inhibition in assay [1] (setting [7]) is -2%; in assay [1] (setting [8]), -11%; in assay [1] (at 50.0 µM), 3.2%; in assay [2] (setting [7]), 0%; in assay [2] (setting [8]), -7%; in assay [2] (at 50.0 µM) it was -3.3%. The growth inhibition in assay [3] (setting [7]) was -1%; in assay [3] (setting [8]), -7%; in assay [3] (at 50.0 µM), 46.2%; in assay [4] (setting [7]), -3%; in assay [4] (setting [8]) it was -23%; in assay [4] (at 50.0 µM), 1.4%. In addition, the growth inhibition is 4% in assay [5] (setting [7]); 1% in assay [5] (setting [8]); 8.85% in assay [5] (at 50.0 µM); -3% in assay [6] (setting [7]); -16% in assay [6] (setting [8]); 1.85% in assay [6] (at 50.0 µM).
As for `CCC[CH2][Sn]([CH2]CCC)([O]C(=O)c1ccc(C)c(N)c1)[O]C(=O)c1ccc(C)c(N)c1`, the growth inhibition in assay [1] (setting [7]) is 98% (active); in assay [1] (setting [8]), 98% (active); in assay [1] (at 50.0 µM) it was 91.7% (active); in assay [2] (setting [7]), 92% (active); in assay [2] (setting [8]), 92% (active); in assay [2] (at 50.0 µM) it was 92% (active). In addition, the growth inhibition in assay [3] (setting [7]) was 96% (active); in assay [3] (setting [8]) it was 96% (active); in assay [3] (at 50.0 µM), 92.5% (active); in assay [4] (setting [7]), 96% (active); in assay [4] (setting [8]), 96% (active); in assay [4] (at 50.0 µM), 91.3% (active). Besides, the growth inhibition in assay [5] (setting [7]) was 90% (active); in assay [5] (setting [8]) it was 90% (active); in assay [5] (at 50.0 µM), 89% (active); in assay [6] (setting [7]) it was 97% (active); in assay [6] (setting [8]), 97% (active); in assay [6] (at 50.0 µM), 87.5% (active).
Turning to `CC1Cc2cc(O)c(O)cc2-c2cc(O)c(O)cc2CC1C` (stereo not given), the growth inhibition is -6% in assay [1] (setting [7]); 86% (active) in assay [1] (setting [8]); 72.1% (active) in assay [1] (at 50.0 µM); -11% in assay [2] (setting [7]); 89% (active) in assay [2] (setting [8]); 83.8% (active) in assay [2] (at 50.0 µM). Further, the growth inhibition in assay [3] (setting [7]) was -9%; in assay [3] (setting [8]), 75% (active); in assay [3] (at 50.0 µM) it was 80.7% (active); in assay [4] (setting [7]), 7%; in assay [4] (setting [8]) it was 85% (active); in assay [4] (at 50.0 µM), 83.4% (active). The growth inhibition in assay [5] (setting [7]) is -30%; in assay [5] (setting [8]) it was 93% (active); in assay [5] (at 50.0 µM), 79.4% (active); in assay [6] (setting [7]), -8%; in assay [6] (setting [8]), 93% (active); in assay [6] (at 50.0 µM), 83.7% (active).
Turning to `CCCCCCCCCCCCCCSC(=N)N`, the growth inhibition in assay [1] (setting [7]) was 99% (active); in assay [1] (setting [8]), 95% (active); in assay [1] (at 50.0 µM) it was 66.3%; in assay [2] (setting [7]), 65%; in assay [2] (setting [8]), 97% (active); in assay [2] (at 50.0 µM), 98.5% (active). Moreover, the growth inhibition was 100% (active) in assay [3] (setting [7]); 95% (active) in assay [3] (setting [8]); 45.5% in assay [3] (at 50.0 µM); 41% in assay [4] (setting [7]); 95% (active) in assay [4] (setting [8]); 54.5% in assay [4] (at 50.0 µM). Moreover, the growth inhibition in assay [5] (setting [7]) was 100% (active); in assay [5] (setting [8]) it was 96% (active); in assay [5] (at 50.0 µM) it was 98.7% (active); in assay [6] (setting [7]), 95% (active); in assay [6] (setting [8]) it was 96% (active); in assay [6] (at 50.0 µM), 97.7% (active).
As to `OC1(c2ccccc2)c2ccccc2C(O)(c2ccccc2)c2cc3c(cc21)CCCC3` (stereo not given), the growth inhibition in assay [1] (setting [7]) is 81% (active); in assay [1] (setting [8]) it was 96% (active); in assay [1] (at 50.0 µM), 96.8% (active); in assay [2] (setting [7]), 28%; in assay [2] (setting [8]) it was 98% (active); in assay [2] (at 50.0 µM), 97.5% (active). Moreover, the growth inhibition in assay [3] (setting [7]) is 17%; in assay [3] (setting [8]), 98% (active); in assay [3] (at 50.0 µM) it was 97.7% (active); in assay [4] (setting [7]) it was -3%; in assay [4] (setting [8]), 97% (active); in assay [4] (at 50.0 µM), 97.7% (active). Besides, the growth inhibition in assay [5] (setting [7]) is 17%; in assay [5] (setting [8]) it was 98% (active); in assay [5] (at 50.0 µM) it was 96% (active); in assay [6] (setting [7]), 51%; in assay [6] (setting [8]) it was 96% (active); in assay [6] (at 50.0 µM), 96.8% (active).
Turning to `CC(C)C1=C2CCC3(C)C(CCC4C5C6OCC5(CCC6(C)C)CCC43C)C2(C)CC1` (stereo not given), the growth inhibition in assay [1] (setting [7]) is 22%; in assay [1] (setting [8]) it was 49%; in assay [1] (at 50.0 µM), 72.5% (active); in assay [2] (setting [7]), 6%; in assay [2] (setting [8]), 40%; in assay [2] (at 50.0 µM), 77.5% (active). Besides, the growth inhibition is 19% in assay [3] (setting [7]); 69% in assay [3] (setting [8]); 82.3% (active) in assay [3] (at 50.0 µM); 27% in assay [4] (setting [7]); 62% in assay [4] (setting [8]); 83.7% (active) in assay [4] (at 50.0 µM). For the same compound, the growth inhibition was 10% in assay [5] (setting [7]); 57% in assay [5] (setting [8]); 77% (active) in assay [5] (at 50.0 µM); 17% in assay [6] (setting [7]); 45% in assay [6] (setting [8]); 65.5% in assay [6] (at 50.0 µM).
Take `OC(c1ccccc1)(C(F)(F)F)C(O)(c1ccccc1)C(F)(F)F` (stereo not given): the growth inhibition in assay [1] (setting [7]) is 77% (active); in assay [1] (setting [8]), 99% (active); in assay [1] (at 50.0 µM), 94.4% (active); in assay [2] (setting [7]), 57%; in assay [2] (setting [8]), 99% (active); in assay [2] (at 50.0 µM) it was 89.2% (active). The growth inhibition in assay [3] (setting [7]) was 87% (active); in assay [3] (setting [8]), 99% (active); in assay [3] (at 50.0 µM), 89.7% (active); in assay [4] (setting [7]) it was 57%; in assay [4] (setting [8]), 99% (active); in assay [4] (at 50.0 µM) it was 90.5% (active). Also, the growth inhibition is 76% (active) in assay [5] (setting [7]); 99% (active) in assay [5] (setting [8]); 81.6% (active) in assay [5] (at 50.0 µM); 85% (active) in assay [6] (setting [7]); 99% (active) in assay [6] (setting [8]); 95.5% (active) in assay [6] (at 50.0 µM).
On to `CC[N+](C)(CC)CCC(=O)/C=C/c1ccccc1`, for which the growth inhibition in assay [1] (setting [7]) was 15%; in assay [1] (setting [8]) it was 54%; in assay [1] (at 50.0 µM) it was 87.5% (active); in assay [2] (setting [7]), 11%; in assay [2] (setting [8]), 69%; in assay [2] (at 50.0 µM), 93% (active). Further, the growth inhibition in assay [3] (setting [7]) was 5%; in assay [3] (setting [8]), 55%; in assay [3] (at 50.0 µM), 88.6% (active); in assay [4] (setting [7]), 16%; in assay [4] (setting [8]), 49%; in assay [4] (at 50.0 µM), 53.1%. For the same compound, the growth inhibition in assay [5] (setting [7]) is 3%; in assay [5] (setting [8]), 74% (active); in assay [5] (at 50.0 µM), 76.5% (active); in assay [6] (setting [7]), 11%; in assay [6] (setting [8]), 46%; in assay [6] (at 50.0 µM) it was -47.8%.
For `CCCCCCCCCCNCCSSCCNC(C)=O`, the growth inhibition in assay [1] (setting [7]) is 89% (active); in assay [1] (setting [8]) it was 98% (active); in assay [1] (at 50.0 µM), 99.2% (active); in assay [2] (setting [7]) it was 87% (active); in assay [2] (setting [8]), 99% (active); in assay [2] (at 50.0 µM), 99.4% (active). The growth inhibition is 97% (active) in assay [3] (setting [7]); 99% (active) in assay [3] (setting [8]); 99.3% (active) in assay [3] (at 50.0 µM); 79% (active) in assay [4] (setting [7]); 92% (active) in assay [4] (setting [8]); 98.4% (active) in assay [4] (at 50.0 µM). The growth inhibition in assay [5] (setting [7]) was 90% (active); in assay [5] (setting [8]), 98% (active); in assay [5] (at 50.0 µM), 99.5% (active); in assay [6] (setting [7]) it was 90% (active); in assay [6] (setting [8]) it was 99% (active); in assay [6] (at 50.0 µM) it was 99.3% (active).
In the case of `CC1=C(C)CC(C#N)(C#N)C(C#N)(C#N)C1`, the growth inhibition in assay [1] (setting [7]) is -12%; in assay [1] (setting [8]) it was 80% (active); in assay [1] (at 50.0 µM), 83.9% (active); in assay [2] (setting [7]), 10%; in assay [2] (setting [8]), 92% (active); in assay [2] (at 50.0 µM), 79.6% (active). Moreover, the growth inhibition in assay [3] (setting [7]) is -13%; in assay [3] (setting [8]) it was 80% (active); in assay [3] (at 50.0 µM) it was 82.2% (active); in assay [4] (setting [7]) it was -18%; in assay [4] (setting [8]) it was 86% (active); in assay [4] (at 50.0 µM), 38.1%. Moreover, the growth inhibition in assay [5] (setting [7]) was 30%; in assay [5] (setting [8]) it was 97% (active); in assay [5] (at 50.0 µM), 58.7%; in assay [6] (setting [7]) it was 6%; in assay [6] (setting [8]), 97% (active); in assay [6] (at 50.0 µM), 75.3% (active).
